The values below come from PubChem BioAssay (EPA / NIEHS).

The nature of test [1]: ATG_TAL_CIS: Attagene CIS-FACTORIAL HepG2 Assay for human TAL Basal Promoter (AID 2282966; active = hit-call score of the fitted dose curve at least 0.9, where 1 is the maximum; inactive = score below 0.9;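 also: background control endpoint measuring basal TAL promoter reporter mRNA not a specific factor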). As to conditions: HepG2 Attagene cis-factorial TAL promoter reporter; actives raise or lower the signal. The essentials: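 Steps: transfect HepG2 with multiple reporter transcription units; dose 24 h; isolate RNA, reverse-transcribe, PCR-amplify, label with 6-FAM, digest with HpaI; resolve by capillary electrophoresis. Bidirectional fitting against DMSO baseline.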

Test [2] is described as follows: ATG_TGFb_CIS: Attagene CIS-FACTORIAL HepG2 Assay for human Transforming Growth Factor (TGF) (AID 2282967; active = hit-call score of the fitted dose curve at least 0.9, where 1 is the maximum; inactive = score below 0.9). Particulars: HepG2 Attagene CIS TGFb reporter, mRNA transcription; actives raise or lower the signal. The essentials:
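Liver HepG2 line, cis-factorial reporter panel, 24 h dosing. Quantitation: RT-PCR products labeled with 6-FAM, cut with HpaI, resolved by capillary electrophoresis; DMSO-referenced bidirectional analysis.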

The nature of test [3]: ATG_VDRE_CIS: Attagene CIS-FACTORIAL HepG2 Assay for human Vitamin D Receptor Element (VDRE) (AID 2282968; active = hit-call score of the fitted dose curve at least 0.9, where 1 is the maximum; inactive = score below 0.9). As to conditions: HepG2 VDRE cis-reporter transcription, actives raise or lower the signal. The method, boiled down: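 Cell-based multiplexed reporter format in human liver HepG2 cells, 24 h post-dose. Fluorescence from capillary electrophoresis of reporter cDNA gives the signal, with DMSO as negative control and baseline.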

The target in test [4] is Estrogen receptor (Homo sapiens) (UniProt P03372). Put plainly: ATG_ERa_TRANS: Attagene TRANS-FACTORIAL HepG2 Assay for human Estrogen Receptor alpha (ERa) (AID 2282970). As to conditions: HepG2 Attagene TRANS ERa GAL4 reporter, mRNA. The essentials: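 Multiplexed cell-based reporter format in HepG2: chimeric ERa-Gal4 protein drives GAL4-UAS reporter transcription. Fluorescent reporter mRNA quantified by capillary electrophoresis 24 hours after dosing; endpoint fitted as signal gain against DMSO.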

Test [5] concerns the target X-box-binding protein 1 (Homo sapiens) (UniProt P17861). Put plainly: ATG_Xbp1_CIS: Attagene CIS-FACTORIAL HepG2 Assay for human X-box Binding Protein 1 (XBP1) (AID 2282972; active = hit-call score of the fitted dose curve at least 0.9, where 1 is the maximum; inactive = score below 0.9). Particulars: HepG2 XBP1 cis-element reporter, Attagene multiplex; actives raise or lower the signal. The essentials: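 HepG2, transient MRTU transfection (cis-promoter driven), 24 h compound exposure. Total RNA → oligo(dT) RT → PCR → 6-FAM labeling → HpaI cut → CE. Bidirectional fit vs DMSO.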

Test [6] deals with Hepatocyte nuclear factor 4-alpha (Homo sapiens) (UniProt P41235). Put plainly: ATG_HNF4a_TRANS: Attagene TRANS-FACTORIAL HepG2 Assay for human Hepatocyte Nuclear Factor 4 alpha (HNF4a) (AID 2282982). As to conditions: HepG2 HNF4a transactivation reporter, mRNA readout. The method, boiled down:
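Gain-of-signal mRNA induction, relative to DMSO vehicle, was read after 24 h compound treatment of HepG2 cells bearing transfected GAL4-UAS reporters. Detection used RT-PCR, 6-FAM primer extension and capillary electrophoresis.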

Test [7] is described as follows: ATG_M_06_TRANS: Attagene TRANS-FACTORIAL HepG2 Assay for M06 Transcription Factor (Internal Marker) (AID 2282983). Particulars: HepG2 Attagene TRANS M06 internal marker reporter. The method, boiled down: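 Internal-marker background readout from a multiplexed TRANS reporter system in HepG2; 24 h dosing; mRNA induction quantified by RT-PCR plus capillary electrophoresis fluorescence; DMSO as negative control and baseline.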

Test [8] is described as follows: ATG_M_32_TRANS: Attagene TRANS-FACTORIAL HepG2 Assay for M32 Transcription Factor (Internal Marker) (AID 2282984).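 Also: transcript level of a background control reporter unit measured by RT-PCR and capillary electrophoresis.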 As to conditions: HepG2 Attagene TRANS M32 internal marker reporter. The essentials:
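Capillary electrophoresis of 6-FAM-labelled reporter fragments gives the signal; data fitted for gain over DMSO negative control. Source: HepG2 cells bearing transient multiple reporter transcription units, 24 h exposure.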

Test [9] addresses Transcriptional activator Myb (Homo sapiens) (UniProt P10242). Briefly: ATG_Myb_CIS: Attagene CIS-FACTORIAL HepG2 Assay for human Myeloblastosis (Myb) Proto-Oncogene Transcription Factor (AID 2282986; active = hit-call score of the fitted dose curve at least 0.9, where 1 is the maximum; inactive = score below 0.9). As to conditions: HepG2 Attagene CIS-FACTORIAL Myb reporter transcription; actives raise or lower the signal. The method, boiled down:
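HepG2 cells were transiently transfected with cis-regulated multiple reporter transcription units reflecting endogenous Myb activity, then exposed to compound for 24 hours. Reporter mRNA was measured by RT-PCR with capillary electrophoresis; bidirectional fitting versus DMSO baseline.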

In test [10] the target is Nuclear respiratory factor 1 (Homo sapiens) (UniProt Q16656). Put plainly: ATG_NRF1_CIS: Attagene CIS-FACTORIAL HepG2 Assay for human Nuclear Respiratory Factor 1 (NRF1) Orphan Gene (AID 2282987; active = hit-call score of the fitted dose curve at least 0.9, where 1 is the maximum; inactive = score below 0.9). As to conditions: HepG2 NRF1 cis-element reporter, Attagene multiplex; actives raise or lower the signal. The method, boiled down:
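HepG2 cells transiently transfected with multiple reporter transcription units under cis-regulatory promoter control, so endogenous transcription-factor activity is read. After 24 h compound exposure, reporter mRNA quantified by RT-PCR, fluorescent labelling, HpaI digestion and capillary electrophoresis; bidirectional fitting versus DMSO.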

Test [11] concerns the target Bile acid receptor (Homo sapiens) (UniProt Q96RI1). Briefly: ATG_FXR_TRANS: Attagene TRANS-FACTORIAL HepG2 Assay for Farnesoid X Receptor (FXR) (AID 2282979).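 Also: hits raise reporter mRNA above DMSO so AC50 marks FXR activation.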 Particulars: HepG2 Attagene TRANS FXR-GAL4 reporter transcription. The method, boiled down: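 After 24 h chemical treatment of transfected HepG2 cells, GAL4-UAS reporter transcripts driven by an exogenous FXR-GAL4 fusion were measured by RT-PCR and capillary electrophoresis. Increases over DMSO were fitted.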

The target in test [12] is Oxysterols receptor LXR-alpha (Homo sapiens) (UniProt Q13133). Put plainly: ATG_LXRa_TRANS: Attagene TRANS-FACTORIAL HepG2 Assay for human Liver X Receptor alpha (LXRa) (AID 2282980). As to conditions: HepG2 Attagene TRANS reporter, LXRa transactivation. The essentials:
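In this multiplexed TRANS system, compounds act on HepG2 cells carrying GAL4-UAS reporter units and a receptor-GAL4 fusion for 24 h. Induced reporter RNA is amplified, fluorescently labelled and sized by capillary electrophoresis, with DMSO as baseline.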

In test [13] the target is Oxysterols receptor LXR-beta (Homo sapiens) (UniProt P55055). Put plainly: ATG_LXRb_TRANS: Attagene TRANS-FACTORIAL HepG2 Assay for human Liver X Receptor beta (LXRb) (AID 2282981). As to conditions: HepG2 Attagene TRANS GAL4-LXRb reporter, mRNA. The method, boiled down:
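Gain-of-signal mRNA reporter endpoint, DMSO as negative control. Transiently transfected HepG2 cells carrying the NR-Gal4 chimera and GAL4-UAS reporter units were treated 24 h; transcripts quantified by RT-PCR and capillary electrophoresis fluorescence.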

Test [14] concerns the target Nuclear receptor subfamily 4 group A member 2 (Homo sapiens) (UniProt P43354). Put plainly: ATG_NURR1_TRANS: Attagene TRANS-FACTORIAL HepG2 Assay for human Nuclear Receptor Related Protein 1 (NURR1) (AID 2282985). As to conditions: HepG2 Attagene TRANS reporter, mRNA readout. The essentials:
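HepG2 / transient MRTU transfection / 24 h compound exposure / RT-PCR + CE fluorescence of reporter mRNA / gain-of-signal vs DMSO.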

Test [15] in a line: ATG_M_19_TRANS: Attagene TRANS-FACTORIAL HepG2 Assay for M19 Transcription Factor (Internal Marker) (AID 2282974). Particulars: HepG2 Attagene TRANS-FACTORIAL M19 internal marker reporter. The method, boiled down:
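HepG2 cells transiently transfected with multiple GAL4-UAS reporter transcription units were exposed to chemicals for 24 h. Reporter mRNA was read by RT-PCR, 6-FAM primer extension, HpaI digestion and capillary electrophoresis; gain of signal fitted relative to DMSO.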

Test [16] in a line: ATG_GAL4_TRANS: Attagene TRANS-FACTORIAL HepG2 Assay for GAL4 (Internal Marker) (AID 2282976). Particulars: HepG2 Attagene TRANS GAL4 internal marker reporter. The method, boiled down: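 Liver HepG2 line bearing multiplexed GAL4-UAS reporter constructs; 24 h chemical treatment. Transcripts were quantified as fluorescent fragments on capillary electrophoresis after RT-PCR and HpaI cut, with activity fitted upward from DMSO.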

The target in test [17] is Glucocorticoid receptor (Homo sapiens) (UniProt P04150). Briefly: ATG_GR_TRANS: Attagene TRANS-FACTORIAL HepG2 Assay for human Glucocorticoid Receptor (GR) (AID 2282978).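 Also: activators score as hits since higher reporter transcript over DMSO is fitted.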 As to conditions: HepG2 Attagene TRANS GR reporter, mRNA transcription. The essentials: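 HepG2 cells transiently transfected with multiplexed reporter units in which chimeric NR-GAL4 proteins drive GAL4-UAS reporters; 24 h compound exposure. Reporter mRNA measured by RT-PCR, 6-FAM labelling, HpaI digestion and capillary electrophoresis; gain-of-signal fitted versus DMSO.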

Test [18] has as its target Steroid hormone receptor ERR1 (Homo sapiens) (UniProt P11474). Put plainly: ATG_ERRa_TRANS: Attagene TRANS-FACTORIAL HepG2 Assay for human Estrogen-Related Receptor alpha (ERRa) (AID 2282971). As to conditions: HepG2 Attagene TRANS reporter, ERRa transactivation. The essentials: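 Signal gain relative to DMSO for an ERRa-Gal4 chimeric receptor, read as reporter mRNA by RT-PCR/capillary electrophoresis. Human HepG2 liver cells, transient multiplex reporter transfection, 24 h chemical exposure.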

Test [19] concerns the target Estrogen-related receptor gamma (Homo sapiens) (UniProt P62508). Briefly: ATG_ERRg_TRANS: Attagene TRANS-FACTORIAL HepG2 Assay for human Estrogen-Related Receptor gamma (ERRg) (AID 2282977).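 Also: hits increase reporter signal over DMSO so potencies reflect activators.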 As to conditions: HepG2 Attagene TRANS reporter, ERRg transactivation. The method, boiled down:
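HepG2 cells transiently transfected with multiplexed GAL4-UAS reporter units and chimeric NR-Gal4 constructs were exposed to test chemicals for 24 h. Reporter mRNA was measured by RT-PCR, 6-FAM primer extension, HpaI digestion and capillary electrophoresis; gain-of-signal versus DMSO.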

Results filed as inconclusive are left out. Calls of active or inactive are those of the source. The calls were made as follows, unless noted: active = hit-call score of the fitted dose curve at least 0.9, where 1 is the maximum; inconclusive = response in the unintended direction; inactive = score below 0.9.

Chain of Nuclear receptor subfamily 4 group A member 2 (Homo sapiens) (P43354 whole entry, looked up): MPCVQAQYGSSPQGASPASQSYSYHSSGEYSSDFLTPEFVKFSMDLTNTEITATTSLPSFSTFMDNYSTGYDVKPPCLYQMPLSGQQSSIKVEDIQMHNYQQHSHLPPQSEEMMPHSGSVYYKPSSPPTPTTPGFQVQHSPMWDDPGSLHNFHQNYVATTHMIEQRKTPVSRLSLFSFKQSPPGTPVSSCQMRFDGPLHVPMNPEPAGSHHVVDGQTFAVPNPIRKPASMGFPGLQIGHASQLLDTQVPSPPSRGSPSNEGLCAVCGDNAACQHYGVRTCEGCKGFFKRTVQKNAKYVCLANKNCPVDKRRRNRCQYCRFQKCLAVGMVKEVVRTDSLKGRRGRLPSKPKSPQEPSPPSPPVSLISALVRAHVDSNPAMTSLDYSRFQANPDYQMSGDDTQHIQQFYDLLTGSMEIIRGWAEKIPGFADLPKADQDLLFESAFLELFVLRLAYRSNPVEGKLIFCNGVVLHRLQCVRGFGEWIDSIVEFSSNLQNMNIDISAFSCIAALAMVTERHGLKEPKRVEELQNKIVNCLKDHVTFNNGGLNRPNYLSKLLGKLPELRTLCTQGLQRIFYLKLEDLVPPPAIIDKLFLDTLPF
Chain of Bile acid receptor (Homo sapiens) (Q96RI1 whole entry, looked up, the tested form may be a part): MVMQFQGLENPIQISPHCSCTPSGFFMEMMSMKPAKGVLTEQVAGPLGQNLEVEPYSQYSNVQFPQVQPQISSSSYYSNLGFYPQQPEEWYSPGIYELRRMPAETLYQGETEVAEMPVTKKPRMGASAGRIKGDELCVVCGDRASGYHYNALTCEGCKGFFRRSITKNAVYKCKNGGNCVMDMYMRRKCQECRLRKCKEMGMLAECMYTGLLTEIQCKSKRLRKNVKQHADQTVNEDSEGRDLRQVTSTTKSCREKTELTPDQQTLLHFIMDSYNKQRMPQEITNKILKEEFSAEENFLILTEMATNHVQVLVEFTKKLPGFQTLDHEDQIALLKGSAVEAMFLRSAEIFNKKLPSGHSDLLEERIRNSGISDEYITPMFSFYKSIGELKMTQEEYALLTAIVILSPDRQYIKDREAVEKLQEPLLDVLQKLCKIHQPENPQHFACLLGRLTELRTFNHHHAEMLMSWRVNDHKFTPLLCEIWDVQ
Chain of Transcriptional activator Myb (Homo sapiens) (P10242 whole entry, looked up): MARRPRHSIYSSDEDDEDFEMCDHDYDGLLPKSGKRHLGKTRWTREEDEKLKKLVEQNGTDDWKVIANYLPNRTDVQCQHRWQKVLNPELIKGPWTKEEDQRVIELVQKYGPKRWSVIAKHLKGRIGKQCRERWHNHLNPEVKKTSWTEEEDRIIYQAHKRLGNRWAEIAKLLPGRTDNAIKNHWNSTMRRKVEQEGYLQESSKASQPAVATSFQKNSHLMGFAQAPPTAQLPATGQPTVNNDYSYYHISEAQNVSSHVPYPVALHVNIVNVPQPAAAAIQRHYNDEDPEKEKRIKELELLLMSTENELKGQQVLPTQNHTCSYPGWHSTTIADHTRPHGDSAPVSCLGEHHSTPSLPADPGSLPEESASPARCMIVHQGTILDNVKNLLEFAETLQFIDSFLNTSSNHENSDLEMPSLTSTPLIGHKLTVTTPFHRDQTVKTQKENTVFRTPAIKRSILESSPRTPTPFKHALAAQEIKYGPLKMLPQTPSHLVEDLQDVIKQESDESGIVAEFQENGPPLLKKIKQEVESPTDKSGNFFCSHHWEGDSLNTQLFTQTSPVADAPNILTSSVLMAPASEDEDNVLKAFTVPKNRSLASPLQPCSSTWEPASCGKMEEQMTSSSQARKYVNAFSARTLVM
Chain of Oxysterols receptor LXR-alpha (Homo sapiens) (Q13133 whole entry, looked up, the tested form may be a part): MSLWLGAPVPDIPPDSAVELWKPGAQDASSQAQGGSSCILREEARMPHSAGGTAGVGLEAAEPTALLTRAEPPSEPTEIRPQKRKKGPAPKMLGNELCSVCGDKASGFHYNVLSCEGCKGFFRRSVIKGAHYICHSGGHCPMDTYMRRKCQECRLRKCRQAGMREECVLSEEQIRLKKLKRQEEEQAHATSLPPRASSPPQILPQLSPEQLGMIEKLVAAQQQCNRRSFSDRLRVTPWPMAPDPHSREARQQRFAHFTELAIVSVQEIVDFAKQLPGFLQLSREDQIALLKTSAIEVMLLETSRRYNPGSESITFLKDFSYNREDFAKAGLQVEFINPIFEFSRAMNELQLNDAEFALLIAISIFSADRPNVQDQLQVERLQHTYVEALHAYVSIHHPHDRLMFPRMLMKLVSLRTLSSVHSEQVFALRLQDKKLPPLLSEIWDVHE
Chain of Estrogen-related receptor gamma (Homo sapiens) (P62508 whole entry, looked up, the tested form may be a part): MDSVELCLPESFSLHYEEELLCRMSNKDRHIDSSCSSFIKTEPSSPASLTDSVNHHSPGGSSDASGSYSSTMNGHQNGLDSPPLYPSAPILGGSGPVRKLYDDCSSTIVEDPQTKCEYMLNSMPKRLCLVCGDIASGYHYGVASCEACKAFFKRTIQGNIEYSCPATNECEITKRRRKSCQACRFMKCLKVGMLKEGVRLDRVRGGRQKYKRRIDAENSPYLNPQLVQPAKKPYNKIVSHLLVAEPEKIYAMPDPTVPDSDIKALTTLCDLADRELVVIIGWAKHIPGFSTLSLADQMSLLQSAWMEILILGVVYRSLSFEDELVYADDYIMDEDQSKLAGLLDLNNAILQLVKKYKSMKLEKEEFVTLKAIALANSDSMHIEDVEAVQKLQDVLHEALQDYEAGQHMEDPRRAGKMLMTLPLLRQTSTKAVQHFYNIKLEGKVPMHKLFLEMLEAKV
Chain of X-box-binding protein 1 (Homo sapiens) (P17861 whole entry, looked up): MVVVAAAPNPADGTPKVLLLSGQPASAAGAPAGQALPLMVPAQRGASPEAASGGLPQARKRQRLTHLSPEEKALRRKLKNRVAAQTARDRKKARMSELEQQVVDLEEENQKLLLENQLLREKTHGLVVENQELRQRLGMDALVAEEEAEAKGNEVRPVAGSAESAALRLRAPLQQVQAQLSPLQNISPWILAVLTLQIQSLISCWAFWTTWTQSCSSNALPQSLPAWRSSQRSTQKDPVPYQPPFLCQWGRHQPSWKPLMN
Chain of Nuclear respiratory factor 1 (Homo sapiens) (Q16656 whole entry, looked up): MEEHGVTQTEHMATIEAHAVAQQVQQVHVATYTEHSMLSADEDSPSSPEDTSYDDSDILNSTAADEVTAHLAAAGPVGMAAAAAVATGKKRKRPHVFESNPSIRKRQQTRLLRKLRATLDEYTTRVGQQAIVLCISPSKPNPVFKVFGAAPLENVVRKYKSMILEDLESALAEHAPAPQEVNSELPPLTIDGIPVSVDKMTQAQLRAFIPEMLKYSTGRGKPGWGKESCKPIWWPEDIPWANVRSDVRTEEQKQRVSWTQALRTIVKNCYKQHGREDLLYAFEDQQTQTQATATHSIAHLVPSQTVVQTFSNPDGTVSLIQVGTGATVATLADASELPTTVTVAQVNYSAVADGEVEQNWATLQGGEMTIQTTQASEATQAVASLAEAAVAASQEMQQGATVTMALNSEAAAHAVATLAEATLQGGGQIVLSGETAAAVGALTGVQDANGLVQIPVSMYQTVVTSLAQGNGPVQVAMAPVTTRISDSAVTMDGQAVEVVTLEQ
Chain of Oxysterols receptor LXR-beta (Homo sapiens) (P55055 whole entry, looked up, the tested form may be a part): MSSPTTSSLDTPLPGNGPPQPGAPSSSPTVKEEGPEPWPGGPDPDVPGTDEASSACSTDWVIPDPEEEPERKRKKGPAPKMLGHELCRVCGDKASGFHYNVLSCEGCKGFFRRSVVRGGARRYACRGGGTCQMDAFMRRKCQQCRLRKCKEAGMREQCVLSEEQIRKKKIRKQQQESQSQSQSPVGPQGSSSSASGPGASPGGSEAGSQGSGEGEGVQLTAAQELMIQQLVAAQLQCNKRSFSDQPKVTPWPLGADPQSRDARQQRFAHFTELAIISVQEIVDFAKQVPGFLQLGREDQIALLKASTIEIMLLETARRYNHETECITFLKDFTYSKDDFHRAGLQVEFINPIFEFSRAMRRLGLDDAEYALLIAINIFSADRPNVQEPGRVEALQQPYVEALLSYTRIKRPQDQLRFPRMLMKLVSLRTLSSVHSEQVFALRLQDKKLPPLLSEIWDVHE
Chain of Estrogen receptor (Homo sapiens) (P03372 whole entry, looked up, the tested form may be a part): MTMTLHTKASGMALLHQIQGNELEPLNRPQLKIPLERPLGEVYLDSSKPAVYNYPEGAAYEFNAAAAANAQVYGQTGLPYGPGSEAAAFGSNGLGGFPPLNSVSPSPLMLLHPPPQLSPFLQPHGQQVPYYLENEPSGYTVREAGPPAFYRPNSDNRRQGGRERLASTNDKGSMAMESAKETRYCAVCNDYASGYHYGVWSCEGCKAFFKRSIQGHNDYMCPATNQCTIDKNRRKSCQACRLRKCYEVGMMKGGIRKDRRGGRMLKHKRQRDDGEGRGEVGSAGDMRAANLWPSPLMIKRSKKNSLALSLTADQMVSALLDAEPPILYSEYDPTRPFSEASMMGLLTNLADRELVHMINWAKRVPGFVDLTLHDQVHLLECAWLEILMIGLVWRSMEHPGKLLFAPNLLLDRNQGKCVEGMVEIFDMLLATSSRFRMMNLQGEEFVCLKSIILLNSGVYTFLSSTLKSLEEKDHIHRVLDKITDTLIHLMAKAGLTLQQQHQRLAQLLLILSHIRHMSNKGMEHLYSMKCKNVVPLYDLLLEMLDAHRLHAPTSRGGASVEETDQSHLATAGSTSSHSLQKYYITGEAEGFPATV
Chain of Steroid hormone receptor ERR1 (Homo sapiens) (P11474 whole entry, looked up, the tested form may be a part): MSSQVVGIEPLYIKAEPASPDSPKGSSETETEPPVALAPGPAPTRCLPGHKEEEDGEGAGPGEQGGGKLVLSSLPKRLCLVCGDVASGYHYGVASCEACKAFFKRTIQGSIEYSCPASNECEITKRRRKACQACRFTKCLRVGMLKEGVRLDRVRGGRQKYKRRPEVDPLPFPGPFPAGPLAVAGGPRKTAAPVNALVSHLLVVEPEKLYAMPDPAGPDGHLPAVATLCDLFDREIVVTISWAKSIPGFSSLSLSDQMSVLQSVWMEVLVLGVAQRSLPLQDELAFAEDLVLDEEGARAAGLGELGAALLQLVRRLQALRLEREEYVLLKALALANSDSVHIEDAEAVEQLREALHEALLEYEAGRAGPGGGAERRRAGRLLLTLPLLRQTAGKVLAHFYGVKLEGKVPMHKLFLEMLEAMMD

As for `CCOC(=O)c1ccccc1C(=C1C=C(Br)C(=O)C(Br)=C1)c1cc(Br)c(O)c(Br)c1`, the outcome in test [1], in test [2], in [4], in test [6], in test [7] and in [8] was inactive. For the same compound, the call in [9] and in test [10] was inactive. In addition, the AC50 – broadly, the concentration giving half of the maximal activity seen – in test [3] is 25.9 µM (active); in test [5] it was 34.4 µM (active).

As for `CC(C)COC(=O)C=Cc1ccccc1`, the call in test [1], in [2], in [3], in [5], in test [11] and in [12] was inactive. Also, the compound was called inactive in test [13], in test [7], in test [14], in [9] and in [10]. Further, the AC50 in test [4] was 71.6 µM (active).

As for `COCc1c(C(C)C)nc(C(C)C)c(/C=C/[C@@H](O)C[C@@H](O)CC(=O)O)c1-c1ccc(F)cc1`, the result in [1], in test [2], in [5], in test [15], in [16] and in test [17] was inactive. Also, the outcome in test [6], in test [7], in [14] and in [9] was inactive. Moreover, in test [3], the AC50 is 2.34 µM (active).

For `N=c1ccn2c(n1)O[C@H]1[C@H](O)[C@@H](CO)O[C@H]12`, the compound was called inactive in test [1], in test [2], in test [3], in [18], in test [5] and in test [15]. For the same compound, the result in [19], in test [17], in test [13], in [6], in test [8] and in [9] was inactive. In addition, the call in [10] was inactive.

With `CCN(CC)c1ccc(C(=O)c2ccccc2C(=O)O)c(O)c1`, the outcome in test [1], in test [2], in test [4], in test [5], in test [12] and in [6] was inactive. In addition, the outcome in test [7], in [8], in [9] and in [10] was inactive. The AC50 in test [3] was 1.7 µM (active).

Turning to `CCCC(=O)OCc1ccccc1`, the call in test [1], in test [2], in test [3], in test [18], in test [15] and in test [16] was inactive. Also, the call in [6], in test [8], in test [9] and in test [10] was inactive.

Regarding `Cc1cc(O)c(Cl)c(C)c1Cl`, the result in test [1], in test [2], in test [3], in [5], in test [13] and in test [6] was inactive. In addition, the result in [7], in test [9] and in [10] was inactive. Further, the AC50 in test [4] was 26.8 µM (active).

For `CCCCCCCCCCCCCCCC[N+](C)(C)CC`, the compound was classed as inactive in test [1], in test [2], in [18], in [5], in test [11] and in test [12]. Besides, the result in test [13], in [7], in test [8], in [14] and in test [9] was inactive. The AC50 is 9.07 µM (active) in test [3], 9.59 µM (active) in test [19] and 11 µM (active) in [6].

For the compound `O=C(O)c1ccccc1Nc1cccc(C(F)(F)F)c1`, the result in test [1], in test [2], in [4], in [13], in [7] and in [8] was inactive. The call in test [9] and in test [10] was inactive. Also, the AC50 was 44.5 µM (active) in test [3] and 76.5 µM (active) in test [5].

As to `Cn1c(=O)[nH]c2ncn(C)c2c1=O`, the call in test [1], in [2], in [3], in test [4], in [5] and in test [11] was inactive. In addition, the outcome in test [13], in test [6], in [7], in [8], in test [9] and in [10] was inactive.

Take `CCc1nccnc1C`: the compound was classed as inactive in [1], in [2], in test [3], in [18], in test [5] and in test [15]. The call in test [16], in test [19], in test [17], in [13], in [6] and in test [7] was inactive. Besides, the call in test [8], in test [14], in [9] and in [10] was inactive.
